Experimental data reported in PubChem BioAssay (Tox21).
Records with an inconclusive call do not appear. A call without a number means that no potency is given here. Calls of active or inactive are those of the source. Calls follow the shape of the full dose curve.

Test: qHTS assay to identify small molecule agonists or antagonists of the thyroid stimulating hormone receptor (TSHR) signaling pathway - wild type cell line counter screen (AID 1259384)
Conditions: HEK293 wild type, cAMP HTRF counter-screen; series mostly up to 92.4 µM
From the text: U.S. Tox21 Program National Center for Advancing Translational Sciences [NCATS] NIH Chemical Genomics Center [NCGC] U.S. Environmental Protection Agency [EPA] National Institutes of Environmental Health Sciences [NIEHS] National Toxicology Program [NTP] U.S. Food and Drug Administration [FDA] Tox21 Assay Overview: TSHR is the receptor for thyrotropin (thyroid stimulating hormone or TSH), a member of the glycoprotein hormone family. TSH is released by the anterior pituitary gland and is the main regulator of thyroid gland growth and development. Upon binding circulating thyrotropin, a G-protein signal cascade activates adenylyl cyclase and […] cAMP concentration is increased. cAMP is a key second messenger involved extensively in cellular signal transduction pathways associated with the majority of G-protein coupled receptors (GPCRs). The activation of these GPCRs by neurotransmitters, lipids, nucleotides, peptides and hormones results in the activation or the inhibition of plasma membrane-bound adenylate cyclase through heterotrimeric G-proteins. A cell-based TSHR-Hek293 assay can be used to identify TSHR agonists. To eliminate the false positive compounds identified from screening a cell-based TSHR-Hek293 cell line, cAMP assay in a wild type Hek293 cells was used as a counter screening.
Tox21 Assay Protocol Summary: Hek293 cells (wild type) were dispensed at 800 cells/4 uL/well in 1536-well white plates using a Multidrop dispenser. After the assay plates were incubated at a 37 C/5% CO2 incubator for 18 hrs, 23 nL of compounds dissolved in DMSO, positive controls or DMSO only was transferred to the assay plate by a pin tool, followed by 1 ul medium containing Ro20-1724. After 30 min of incubation at room temperature, 2.5 ul/well of cAMP-d2 and 2.5 ul/well of anti-cAMP-cryptate were added respectively into the assay plates using a Flying Reagent Dispenser. The plates were incubated at room temperature for 1 hr. The fluorescence intensity in the plates was measured using an Envision plate reader. Each test compound was measured at 15 concentrations and in triplicates.

SMILES | Potency
COc1ccc(Cc2cnc(N)nc2N)cc1OC | inactive
NCCO | inactive
O=C(O)CP(=O)(O)O | inactive
CCCOC(=O)c1cc(O)c(O)c(O)c1 | inactive
CCCCCC(=O)O[C@]1(C(C)=O)CC[C@H]2[C@@H]3CCC4=CC(=O)CC[C@]4(C)[C@H]3CC[C@@]21C | inactive
CCOc1ccccc1C(N)=O | inactive
c1ccc2c(c1)CCCC2C1=NCCN1 (stereo not given) | inactive
N[C@@H]1CONC1=O | inactive
CCc1cc(C(C)(C)C)c(O)c(C(C)(C)C)c1 | inactive
CCOC(=O)C(C)C(C)=O (stereo not given) | inactive
c1cc(C(c2ccc(OCC3CO3)cc2)C(c2ccc(OCC3CO3)cc2)c2ccc(OCC3CO3)cc2)ccc1OCC1CO1 (stereo not given) | inactive
CC(N)=O | inactive
Cc1c(O)cccc1C(=O)N[C@@H](CSc1ccccc1)[C@H](O)CN1C[C@H]2CCCC[C@H]2C[C@H]1C(=O)NC(C)(C)C | inactive
O=c1n(CC2CO2)c(=O)n(CC2CO2)c(=O)n1CC1CO1 (stereo not given) | inactive
O=C(Oc1ccccc1)c1ccccc1O | inactive
CC1=C(C=O)C(C)(C)CC=C1 | inactive
C=CC(=O)OCCCCCCCC | inactive
O=C(Cl)c1cccc(C(=O)Cl)c1 | inactive
CCCCC/C=C/CC1CC(=O)OC1=O (stereo not given) | inactive
O=C1CC2(CCCC2)CC(=O)N1CCCCN1CCN(c2ncccn2)CC1 | inactive

SMILES | Potency
Cc1scc2c1N(C(=O)CN1CCN(C)CC1)c1ccccc1NC2=O | inactive
CC(C)(O)CCC(C)(C)O | inactive
CCn1cc(C(=O)O)c(=O)c2cc(F)c(N3CCNC(C)C3)c(F)c21 (stereo not given) | inactive
CNC1(C)C2CCC(C2)C1(C)C (stereo not given) | inactive
CC(C)(C)c1cc(C(C)(C)C)c(O)c(C(C)(C)C)c1 | inactive
CCCCCCCCCCCC[N+](C)(C)C | inactive
CC(C)(c1ccccc1)c1ccc(Nc2ccc(C(C)(C)c3ccccc3)cc2)cc1 | inactive
CC(C)CCOC(=O)c1ccc(N(C)C)cc1 | inactive
c1ccc2c(c1)-c1cccc3c1c-2cc1ccccc13 | inactive
COc1ccc(COC(C)=O)cc1 | inactive
CC(C)CCOCc1ccccc1 | inactive
C1COC(NC(C2CC2)C2CC2)=N1 | inactive
COC(=O)/C=C/c1ccccc1 | inactive
C=CS(=O)(=O)O | inactive
CCCNC(C)C(=O)Nc1ccccc1C (stereo not given) | inactive
NNCCc1ccccc1 | inactive
Cc1cc(OCCOCC[N+](C)(C)Cc2ccccc2)ccc1C(C)(C)CC(C)(C)C | inactive
O=Cc1ccc(Cl)cc1 | inactive
C=C(C)C1CC=C(C)C(OC(C)=O)C1 (stereo not given) | inactive
Cc1occc(=O)c1OC(=O)C(C)C | inactive
